Test results published in PubChem BioAssay AID652115 (Broad Institute, 2013).
The whole screen tested about 330,000 compounds, of which about 3,800 (1.2%) were called active. The full list was thinned out, with actives kept by preference. Unmarked numbers belong to inactive results. No stated cut-off is given here; in the data, active means inhibition above about 15%; inconclusive means no clear call, values can overlap the other calls; inactive means below that.

target: NAD-dependent protein deacylase sirtuin-5, mitochondrial (Homo sapiens) (UniProt Q9NXA8); test: blockers of sirtuin-5 deacylase activity – biochemical, fluorescence imaging, single point, set 5, primary screen (AID 652115); settings: Purified SirT5, succinyl-peptide AMC, trypsin-coupled fluorescence; at 15 µM; stronger effect = higher value
Sequence (Q9NXA8 whole entry, looked up): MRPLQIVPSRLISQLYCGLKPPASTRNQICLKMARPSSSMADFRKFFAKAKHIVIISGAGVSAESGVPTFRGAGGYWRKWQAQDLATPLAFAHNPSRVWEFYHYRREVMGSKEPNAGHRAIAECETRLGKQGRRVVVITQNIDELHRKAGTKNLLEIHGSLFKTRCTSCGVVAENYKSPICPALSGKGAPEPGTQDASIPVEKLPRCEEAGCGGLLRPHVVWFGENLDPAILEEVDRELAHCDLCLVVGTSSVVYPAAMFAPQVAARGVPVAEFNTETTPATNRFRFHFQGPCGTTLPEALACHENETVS

SMILES | inhibition
C[C@@H]1CN([C@@H](C)CO)C(=O)c2cc(/C=C/c3ccccc3)cnc2O[C@H]1CN(C)C(=O)Nc1ccc(C(F)(F)F)cc1 | 8.54%
C[C@@H]1CN([C@@H](C)CO)C(=O)c2cc(/C=C/c3ccccc3)cnc2O[C@@H]1CN(C)C(=O)CN(C)C | -20%
COC(OC)c1ccnc(SCc2ccccc2Cl)n1 | 65.6% (active)
COc1ccc(Cn2c(=S)[nH]c3cc(C(=O)NCCCN4CCOCC4)ccc3c2=O)cc1 | -1.07%
COc1ccccc1OCC(=O)O/N=C(\N)c1ccccn1 | 0.993%
C[C@H]1CN([C@@H](C)CO)C(=O)c2cc(C3=CCCCC3)cnc2O[C@@H]1CN(C)C(=O)c1ccc(F)cc1 | 1.19%
C[C@@H]1CN([C@H](C)CO)C(=O)Cc2cc(NC(=O)Cc3cn(C)c4ccccc34)ccc2O[C@@H]1CN(C)S(=O)(=O)c1ccccc1 | 0.96%
Cc1ccccc1NC(=O)Cn1c(=O)n(CC2CCCO2)c(=O)c2ccccc21 (centres undefined) | -0.914%
CCC(=O)Nc1ccc2c(c1)C(=O)N(C)[C@H]1CC[C@H](CC(=O)NCCOC)O[C@@H]1CO2 | 2.38%
C[C@@H]1CN([C@@H](C)CO)C(=O)Cc2cc(NC(=O)Nc3cccc4ccccc34)ccc2O[C@H]1CN(C)CC1CCCCC1 | -4.93%
Cc1cccnc1NC(=O)Cn1c(=O)oc2ccccc21 | -0.084%
CC1=C(C(=O)N(C)C)CC(CC(=O)NCCN2CCOCC2)C(=O)N1Cc1ccccc1 (centres undefined) | -4.9%
COc1ccc(Br)cc1/C=N/Nc1ccc(S(=O)(=O)Nc2ccccc2C(=O)O)cc1[N+](=O)[O-] | 47.2% (active)
O=C(O)C[C@@H]1C[C@@H]2c3cc(NC(=O)Nc4ccccc4)ccc3O[C@@H]2[C@H](CO)O1 | -3.63%
CN(C)C(=O)c1ccc(-c2ccc(C3[C@@H]4CN(C(=O)Nc5ccccc5)C[C@H]3N4)cc2)cc1 (some centres undefined) | -1.69%
COCC#Cc1cnc2c(c1)C(=O)N([C@H](C)CO)C[C@H](C)[C@H](CN(C)C(=O)C1CCOCC1)O2 | 3.88%
C[C@@H]1CN([C@@H](C)CO)S(=O)(=O)c2ccc(/C=C/c3ccccc3)cc2O[C@H]1CN(C)C(=O)Nc1cc(F)ccc1F | -3.9%
O=C(C[C@H]1CC[C@@H]2[C@H](COC[C@H](O)CN2S(=O)(=O)c2ccc(F)cc2)O1)NCCN1CCCCC1 | -1.86%
COc1ccc2c3c(n(C)c2c1)[C@@H](CO)NCC31CCN(CC2CCCC2)CC1 | -0.874%
C[C@H](CO)N1C[C@H](C)[C@H](CN(C)C(=O)c2cccnc2)Oc2ncc(C3=CCCC3)cc2C1=O | -8.88%
C[C@@H]1CN([C@@H](C)CO)C(=O)c2cc(NC(=O)Nc3cccc4ccccc34)ccc2O[C@@H](C)CCCCO[C@@H]1CN(C)S(=O)(=O)c1ccc(Cl)cc1 | 18.7% (active)
CCCCNC(=O)C[C@@H]1C[C@@]2(C(=O)OC)CC(C)(C)CC=C2N(Cc2ccco2)C1=O | 21.7% (active)

SMILES | inhibition
CN(C)S(=O)(=O)c1ccc(C(=O)NCCN=C2NS(=O)(=O)c3ccccc32)cc1 | 15.2% (active)
O=C(Cc1ccccc1)N[C@H]1C=C[C@H](CC(=O)N2CCCCC2)O[C@@H]1CO | 1.42%
CCCNC(=O)C[C@H]1CC[C@H]2[C@@H](COC[C@@H](O)CN2C(=O)Nc2ccc(Cl)c(Cl)c2)O1 | 3.46%
C[C@H]1CN([C@@H](C)CO)C(=O)Cc2cc(NS(=O)(=O)c3ccccc3)ccc2O[C@H]1CN(C)Cc1ccc(C(=O)Nc2ccccc2N)cc1 | 18.7% (active)
CCN1/C(=C\c2ccc3ccccc3[n+]2CC)Sc2cc(C)ccc21 | 28.6% (active)
CN(C)C(=O)C[C@H]1C=C[C@@H](NC(=O)C2CCC2)[C@@H](CO)O1 | -0.42%
CC(=O)N1[C@@H](CO)[C@@H](c2ccc(C3=CCCC3)cc2)C12CN(C(=O)C1CC1)C2 | 3.6%
C[C@H](CO)N1C[C@H](C)[C@H](CN(C)Cc2cncnc2)Oc2cc(-c3ccccc3F)ccc2S1(=O)=O | -2.9%
CO[C@H]1CN(C)C(=O)c2cc(NC(=O)C3CC3)ccc2OC[C@H](C)N(C(=O)CN(C)C)C[C@H]1C | 0.163%
O=C(Cc1ccccn1)NCC[C@H]1CC[C@@H](NS(=O)(=O)c2ccc(F)cc2)[C@H](CO)O1 | -3.9%
O=C(COC(=O)c1ccc(O)cc1O)NC(=O)c1ccccc1 | 0.616%
CCC(=O)N(C)C[C@H]1Oc2cc(C#CCC(C)C)ccc2S(=O)(=O)N([C@H](C)CO)C[C@H]1C | 0.389%
Cc1scc(C(=O)NNC(=S)NCc2ccccc2)c1C | -0.205%
COc1ccc(C[C@@H]2CCc3cnnn3COC[C@H](c3ccccc3)NC2=O)cc1 | 2.11%
COCC(=O)N1CC(=O)N2[C@H](CO)[C@@H](c3ccc(C#CC4CCCCC4)cc3)[C@@H]2C1 | -3.9%
C[C@H]1CN([C@@H](C)CO)S(=O)(=O)c2ccc(C3=CCCC3)cc2O[C@H]1CN(C)C(=O)Nc1ccc2c(c1)OCO2 | 16.2% (active)
C#CCOc1ccc(/C=C2/C(=O)ON=C2C)cc1OCC | -2.23%
O=C(C1CCC1)N1CC(=O)N2[C@H](C1)[C@@H](c1ccc(-c3ccccc3F)cc1)[C@@H]2CO | 3.28%
CCc1nnc(NS(=O)(=O)c2ccc(NC(=O)c3cccc(OC(F)(F)C(F)F)c3)cc2)s1 | -3.94%
C[C@@H]1CN([C@H](C)CO)C(=O)c2cccc(NS(=O)(=O)c3ccc(Cl)cc3)c2O[C@H]1CN(C)Cc1ccc(C(F)(F)F)cc1 | 2.17%
C[C@@H]1CN([C@@H](C)CO)S(=O)(=O)c2ccc(/C=C/c3ccccc3)cc2O[C@H]1CN(C)Cc1ccccc1 | -1.92%
C/C=C/c1cnc2c(c1)C(=O)N([C@@H](C)CO)C[C@@H](C)[C@@H](CN(C)C(=O)c1cnccn1)O2 | -1.71%
